For 16 compounds, Potency and outcome results are on record in PubChem BioAssay (Tox21).

Values joined by “and” are separate entries in the source; they are usually repeats but may differ in a detail not shown here. Equal entries are not always repeated. Results filed as inconclusive are left out. Some structures have more than one record in an assay (separate samples or runs), and their calls can disagree. Active and inactive are the calls of the source. Unless noted, calls follow the shape of the dose curve; as a rule, active = well fitted curve in the direction sought with a large enough effect in the repeat runs; inconclusive = weak or mixed curves; inactive = no such curve, though single readings can be large; an effect the other way counts as inactive or inconclusive.

Test [1] in a line: qHTS assay to identify small molecule agonists of the vitamin D receptor (VDR) signaling pathway - cell viability counter screen (AID 743224). Also: nearly all actives have a fitted effect of over 50% in size. Also: potency is read from the fitted curve at half-maximal effect. The method, boiled down:
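In parallel with the bla FRET readout, cytotoxicity toward VDR-bla cells after 16 h compound exposure was assessed by CellTiter-Glo, with luminescence recorded after a 30 min room-temperature incubation.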

Test [2] is described as follows: qHTS assay to identify small molecule antagonists of the vitamin D receptor (VDR) signaling pathway - cell viability counter screen (AID 743225). Also: nearly all actives have a fitted effect of over 50% in size. Also: potency is read from the fitted curve at half-maximal effect. The gist of the method:
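Viability counter screen run in the same wells as the beta-lactamase reporter assay: HEK 293T VDR-UAS-bla cells, 16 h compound exposure at 37C with 3 nM (final) 1-alpha,25-dihydroxyvitamin D3. CellTiter-Glo luminescence, 30 min, room temperature.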

Test [3] in a line: qHTS assay to identify small molecule agonists of the NFkB signaling pathway - cell viability counter screen (AID 1159515; calls by dose curve; also: nearly all actives have a fitted effect of over 55% in size; also: potency is read from the fitted curve at half-maximal effect). The method, boiled down: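 Plate 2,000 NFkB-bla ME-180 cells/well; incubate overnight. Add compounds, 5 hr at 37 C. Add FRET substrate, 1.5 hr RT. Add CellTiter-Glo, 30 min RT; read luminescence.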
Test [4] can be described thus: qHTS assay to identify small molecule agonists of the endoplasmic reticulum stress response signaling pathway - cell viability counter screen (AID 1159517; calls by dose curve; also: nearly all actives have a fitted effect of over 50% in size; also: potency is read from the fitted curve at half-maximal effect). The gist of the method: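 Cytotoxicity of test compounds toward ESRE-bla HeLa cells was assessed after 5 hr exposure. The luminescent CellTiter-Glo signal was measured 30 min after reagent addition.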
The nature of test [5]: qHTS assay to identify small molecule antagonists of the retinoid-related orphan receptor gamma (ROR-gamma) signaling pathway - cell viability counter screen (AID 1159520). Also: nearly all actives have a fitted effect of over 50% in size. Also: potency is read from the fitted curve at half-maximal effect. The gist of the method: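 Tet-on ROR gamma CHO cells (1,000/well) were plated 4 hr, given compounds in DMSO for 2 hr at 37 C, then induced with 1 uM final doxycycline for 16 hr. Viability was read as ATP by CellTiter-Glo luminescence after 30 min.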

Test [6] in a line: qHTS assay to identify small molecule agonists of the AP-1 signaling pathway - cell viability counter screen (AID 1159525; calls by dose curve; also: nearly all actives have a fitted effect of over 55% in size; also: potency is read from the fitted curve at half-maximal effect). The method, boiled down:
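Each titration point was normalised to DMSO and tetra n-octyl ammonium bromide controls. The read was Cell Titer Glo luminescence after 30 min at RT, following 5 h compound exposure of ME-180 AP-1-bla cells at 37 °C.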

Test [7] in a line: qHTS assay to identify small molecule agonists of the AP-1 signaling pathway (AID 1159526; calls by dose curve; also: potency is read from the fitted curve at half-maximal effect; as to activation: % is scaled to controls: 0 for no effect and ±100 for the full control effect).
Test [8] addresses Retinoic acid receptor RXR-alpha (Homo sapiens) (UniProt P19793). As to the kind of experiment: qHTS assay to identify small molecule agonists of the RXR signaling pathway (AID 1159527; calls by dose curve; also: % is scaled to controls: 0 for no effect and ±100 for the full control effect; nearly all actives have a fitted effect of over 35% in size). The method, boiled down: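 Agonist mode; 9-cis retinoic acid positive control. HEK 293T UAS-bla reporter cells, 2% charcoal-stripped FBS, 16 hr compound exposure at 37 C/5% CO2. LiveBLAzer B/G FRET substrate 2 hr RT; ex 405, em 460/530 nm.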

Test [9] can be described thus: qHTS assay to identify small molecule agonists of the RXR signaling pathway - cell viability counter screen (AID 1159529). Also: nearly all actives have a fitted effect of over 50% in size. Also: potency is read from the fitted curve at half-maximal effect. The method, boiled down: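 Luminescence from CellTiter-Glo (30 min, RT) measured viability in the same wells as the beta-lactamase reporter readout. Cells: GeneBLAzer RXR-alpha HEK 293T, 2% charcoal-stripped FBS. Compound exposure 16 hr, 37 C.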

Test [10] is described as follows: qHTS assay to identify small molecule antagonists of the retinoid acid receptor (RAR) signaling pathway - cell viability counter screen (AID 1159551). Also: nearly all actives have a fitted effect of over 35% in size. Also: potency is read from the fitted curve at half-maximal effect. The method, boiled down:
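Viability of C3RL4 cells is quantified from ATP by luminescence after 6 h treatment at 37 C with compounds and 1 uM retinol.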

The nature of test [11]: qHTS assay to identify small molecule antagonists of the retinoic acid receptor (RAR) signaling pathway (AID 1159552; also: nearly all actives have a fitted effect of over 50% in size; also: potency is read from the fitted curve at half-maximal effect). The gist of the method:
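Luminescence from a RARE luciferase reporter in C3RL4 cells served as read-out. Cells received compounds together with 1 uM final retinol and incubated 6 hr at 37 C before detection reagent was added for 30 min at room temperature.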

Test [12] in a line: qHTS assay to identify small molecule agonists of the retinoic acid receptor (RAR) signaling pathway (AID 1159553). Also: potency is read from the fitted curve at half-maximal effect. As to activation: % is scaled to controls: 0 for no effect and ±100 for the full control effect. The gist of the method: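 Compounds dissolved in DMSO were pinned onto C3RL4 cells seeded the previous day, and plates were held 6 hr at 37 C. RARE-driven luciferase output was then read by luminescence.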
Test [13] in a line: qHTS assay to identify small molecule antagonists of the estrogen related receptor (ERR) signaling pathway from Tox21 library - cell viability counter screen (AID 1224834). Also: nearly all actives have a fitted effect of over 30% in size. Also: potency is read from the fitted curve at half-maximal effect. The gist of the method:
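In this quantitative HTS format, ERR cells receive compounds in DMSO and are incubated for 17.5 h at 37 C. Live-cell protease activity is then detected with CellTiter-Fluor.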

Test [14] has as its target Nuclear receptor ROR-gamma (Homo sapiens) (UniProt P51449). As to the kind of experiment: qHTS assay to identify small molecule antagonists of the retinoid-related orphan receptor gamma (ROR-gamma) signaling pathway (AID 1159521; also: nearly all actives have a fitted effect of over 50% in size; also: potency is read from the fitted curve at half-maximal effect). The method, boiled down: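 Luminescence readout (ONE-Glo, 30 min RT) after 16 h doxycycline induction; loss of signal scored as antagonism. CHO cells with TET-inducible RORγ and RORE-LUC reporter; compounds added 2 h before 1 uM final doxycycline.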

The target in test [15] is Luciferin 4-monooxygenase (Photinus pyralis) (UniProt P08659). As to the kind of experiment: qHTS assay to identify small molecule inhibitors of firefly luciferase (AID 1224835). Also: nearly all actives have a fitted effect of over 25% in size. Also: potency is read from the fitted curve at half-maximal effect. The method, boiled down:
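Quantitative HTS format; KM concentrations of both substrates. Purified P. pyralis FLuc activity quantified from luminescence images.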

Test [16] is described as follows: qHTS assay to identify small molecule agonists of the endoplasmic reticulum stress response signaling pathway (AID 1159516; active = well fitted activation curve with a large enough effect in the signal ratio in the repeat runs, not every such curve was filed as active; the % refers to the signal ratio; also: % is scaled to controls: 0 for no effect and ±100 for the full control effect). The gist of the method: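 Beta-lactamase expression from the ER stress response element in HeLa reporter cells is quantified with the LiveBLAzer B/G FRET substrate, read at 405 nm excitation after 2 hr at room temperature, following 5 hr compound treatment at 37 C.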

A short description of test [17]: qHTS assay to identify small molecule antagonists of the estrogen related receptor (ERR) signaling pathway (AID 1224819). The method, boiled down: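 ERR reporter cells were plated at 2,000 cells/well and left 6 h at 37 C/5% CO2 before pin-tool transfer of compounds in DMSO. After 18 h at 37 C, One-Glo was added and luminescence was read 30 min later at room temperature.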

In test [18] the test system is estrogen-related receptor alpha (ERRalpha) with PGC-1alpha coactivator, human. As to the kind of experiment: qHTS assay to identify small molecule antagonists of the estrogen related receptor signaling pathway with the pleiotropic PPARgamma coactivator (PGC) (AID 1224821; calls by dose curve). The method, boiled down:
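PGC/ERR reporter cells; 6 h pre-incubation 37 C/5% CO2; pin-tool compound in DMSO, 18 h 37 C; One-Glo added, 30 min RT; luminescence read. qHTS antagonist mode.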

Chain of Retinoic acid receptor RXR-alpha (Homo sapiens) (P19793 whole entry, looked up): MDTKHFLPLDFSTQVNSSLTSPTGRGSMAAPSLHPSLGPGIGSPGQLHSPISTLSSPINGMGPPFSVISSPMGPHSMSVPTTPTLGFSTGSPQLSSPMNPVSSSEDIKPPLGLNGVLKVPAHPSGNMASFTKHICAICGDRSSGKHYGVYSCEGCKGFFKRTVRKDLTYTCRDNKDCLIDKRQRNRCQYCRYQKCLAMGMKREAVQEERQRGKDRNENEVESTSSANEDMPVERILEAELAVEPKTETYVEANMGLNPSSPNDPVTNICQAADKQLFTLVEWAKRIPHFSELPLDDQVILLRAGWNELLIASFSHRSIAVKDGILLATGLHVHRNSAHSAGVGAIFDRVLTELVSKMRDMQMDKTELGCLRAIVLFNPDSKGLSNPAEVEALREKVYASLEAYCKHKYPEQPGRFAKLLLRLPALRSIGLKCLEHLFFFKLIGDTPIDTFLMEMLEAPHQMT
Chain of Luciferin 4-monooxygenase (Photinus pyralis) (P08659 whole entry, looked up): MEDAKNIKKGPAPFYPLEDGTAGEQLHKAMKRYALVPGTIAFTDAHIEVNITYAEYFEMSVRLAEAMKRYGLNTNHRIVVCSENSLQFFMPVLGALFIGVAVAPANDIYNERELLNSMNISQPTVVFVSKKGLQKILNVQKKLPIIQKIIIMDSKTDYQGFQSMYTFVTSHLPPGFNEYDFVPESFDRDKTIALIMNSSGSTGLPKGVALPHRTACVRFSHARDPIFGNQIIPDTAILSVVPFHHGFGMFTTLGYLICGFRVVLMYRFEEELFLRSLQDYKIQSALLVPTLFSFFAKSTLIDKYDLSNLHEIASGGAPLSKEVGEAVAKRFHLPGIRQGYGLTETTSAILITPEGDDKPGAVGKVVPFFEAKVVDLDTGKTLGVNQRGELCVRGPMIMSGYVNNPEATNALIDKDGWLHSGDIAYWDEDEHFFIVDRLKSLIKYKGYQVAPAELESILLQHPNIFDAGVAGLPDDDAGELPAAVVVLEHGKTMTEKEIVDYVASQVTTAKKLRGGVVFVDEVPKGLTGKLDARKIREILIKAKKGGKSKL

As to `O=C(O)c1cc(Cl)cc(Cl)c1`, the Potency entry in test [1], in test [2], in test [3], in [4], in test [5] and in [6] was “inactive” in each case. Moreover, the Potency entry in test [7], in [8], in [9], in test [10], in test [11] and in test [12] was “inactive” each time. The Potency entry in [13] is “inactive”.

As to `CCCCC/C=C/CC1CC(=O)OC1=O` (configuration not stated), the Potency entry in test [1], in [2], in test [3], in [4], in [14] and in test [6] was “inactive” in each case. The Potency entry in test [7], in test [8], in [9], in [10], in test [11] and in test [12] was “inactive” in each case. Besides, the Potency entry in [13] and in test [15] was “inactive” each time.

For the compound `CCCCC(CC)COC(=O)CC(C(=O)OCC(CC)CCCC)S(=O)(=O)O` (configuration not stated), the Potency in test [1] is 42 µM (active) and 43.6 µM (active); in [2] it was 21.1 µM (active) and 15.5 µM (active); in [3] it was 47.1 µM (active) and 49 µM (active); in test [6], 42 µM (active) and 49 µM (active); in [9], 21.1 µM (active) and 43.6 µM (active). Further, the Potency result in test [5], in [14], in test [11], in [12] and in test [15] was “inactive” each time.

`CN(C)c1ccc(C(=C2C=CC(=[N+](C)C)C=C2)c2ccccc2)cc1`: the Potency in test [1] was 219 nM (active) and 2.11 µM (active); in test [2] it was 490 nM (active) and 3.38 µM (active); in [3], 3.09 µM (active) and 10.7 µM (active); in test [4], 27.5 µM (active); in test [5], 5.45 µM (active) and 4.22 µM (active) and 10.6 µM (active); in test [6], 13.8 µM (active) and 23.9 µM (active) and 10.7 µM (active). Besides, the Potency in [7] was 0.848 µM (active); in test [9], 3.47 µM (active) and 2.39 µM (active) and 4.25 µM (active); in test [10], 10.6 µM (active) [middle of 4 runs].

Turning to `CCc1cc(C(C)(C)C)c(O)c(C(C)(C)C)c1`, the Potency result in [1], in [2], in test [3], in test [4], in [14] and in test [6] was “inactive” throughout. Besides, the Potency result in test [7], in test [9], in test [10], in test [11], in test [12] and in test [13] was “inactive” each time. In addition, the Potency result in [15] is “inactive”.

For `Nc1ccc2cc3ccccc3cc2c1`, the Potency result in test [2], in test [3], in [4], in [5], in test [6] and in test [7] was “inactive” in each case. In addition, the Potency result in test [10], in [11] and in test [13] was “inactive” each time. For the same compound, the Potency is 5.54 µM (active) and 34.4 µM (active) in test [12]; 20.4 µM (active) and 17.8 µM (active) in test [15].

On to `CCCCCCC(O)CCCCCCCCCCC(=O)O` (configuration not stated), for which the Potency in test [1] is 19.6 µM (active) and 11 µM (active). The Potency result in test [3], in test [4], in [5], in [6], in [8] and in test [10] was “inactive” in each case. The Potency entry in [11], in test [12] and in test [13] was “inactive” throughout.

As to `COC(=O)c1cccc(C(=O)OC)c1`, the Potency result in [2], in test [3], in [4], in test [14], in test [6] and in test [7] was “inactive” in each case. Besides, the Potency entry in [8], in [9], in test [10], in test [11], in test [12] and in test [13] was “inactive” throughout. In test [15], the Potency result was “inactive”.

Take `CNCCC(Oc1ccc(C(F)(F)F)cc1)c1ccccc1` (configuration not stated): the Potency was 48.4 µM (active) and inactive in test [1]; 27.2 µM (active) and 23.9 µM (active) in [9]; 53.8 µM (active) in test [11]; 60.3 µM (active) in [13]. For the same compound, the call in [16] was inactive. In addition, the Potency result in test [4], in test [5], in [6] and in test [10] was “inactive” in each case.

Take `CCOc1ccc2c(c1)C(C)=CC(C)(C)N2`: the Potency entry in test [1], in test [2], in test [4], in test [5], in [6] and in [9] was “inactive” each time. The Potency result in [10], in test [11] and in [13] was “inactive” in each case. In addition, the Potency in test [12] is 54.2 µM (active) and 61.1 µM (active).

In the case of `Cc1cc(C(C)(C)C)c(O)c(C(C)(C)C)c1`, the Potency result in test [1], in [2], in test [4], in test [5], in test [6] and in test [7] was “inactive” throughout. The Potency entry in test [9], in test [13] and in [15] was “inactive” throughout. In [16], the result was inactive.

Turning to `Nc1nc(=S)c2[nH]cnc2[nH]1`, the Potency result in test [4], in [6], in test [7], in test [10], in test [12] and in test [15] was “inactive” in each case. Further, the Potency in test [14] is 26.6 µM (active) and inactive; in [11], “inactive and 24.3 µM (active)”; in [13] it was 11.9 µM (active) and 4.33 µM (active).

`NC(=Nc1ccccc1)Nc1ccccc1`: the Potency result in test [1], in test [2], in [4], in test [5], in test [6] and in test [9] was “inactive” in each case. Besides, the Potency entry in test [17], in test [18], in test [13] and in test [15] was “inactive” in each case.

With `c1cc(C(c2ccc(OCC3CO3)cc2)C(c2ccc(OCC3CO3)cc2)c2ccc(OCC3CO3)cc2)ccc1OCC1CO1` (configuration not stated), the Potency entry in test [1], in test [2], in [4], in test [5], in test [6] and in test [9] was “inactive” throughout. For the same compound, the Potency result in [10], in test [11] and in test [13] was “inactive” in each case. In test [12], the Potency was 8.96 µM (active) and 27.3 µM (active).

With `Nc1nc2ccccc2[nH]1`, the Potency entry in [1], in test [2], in [4], in test [6], in test [8] and in test [9] was “inactive” each time. Also, the Potency result in [11], in test [12] and in test [13] was “inactive” each time.

For the compound `OCCOCCN1CCN(C(c2ccccc2)c2ccc(Cl)cc2)CC1` (configuration not stated), the Potency result in [1], in test [2], in test [4], in [5], in test [6] and in test [7] was “inactive” throughout. Moreover, the Potency result in test [10] and in test [12] was “inactive” in each case. Further, the Potency in [9] was 21.6 µM (active); in [11] it was 60.3 µM (active) and inactive; in test [13], 30.2 µM (active); in [15], “inactive and 27.5 µM (active)”.
